Experimental data: PubChem BioAssay AID1159580 (chemical genetic matrix, 2015)
“And” between values parts separate entries of the source, which are not always exact repeats. Identical values can stand only once. Hit rate of the full screen: of about 5,500 compounds, about 2,000 (36%) were called active. Not shown: some 18% with an inconclusive outcome. No stated cut-off is given here; in the data, active means normalized growth mostly below about 0.91 (no sharp cut-off); inconclusive means no clear call, values can overlap the other calls; inactive means mostly above about 0.92. The list shows a part of the results.

Assay: chemical genetic growth profiling, strain panel (AID 1159580);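 further: tested at 20 µM; growth read once vehicle control cultures reached saturation at 30 °C; 1 = growth at the plate median or of vehicle wells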
Details: S. cerevisiae deletion strains, growth OD

Measured: normalized growth

O=c1cccc2n1CC1CC2CN2CCCC[C@@H]12 (some centres undefined)
inactive: locus YAL013W, strain DEP1, stronger effect = lower value 0.999 | locus YAL021C, strain ccr4, stronger effect = lower value 0.999 | locus YAL026C, strain drs2, stronger effect = lower value 0.983 | locus YAL030W, strain snc1, stronger effect = lower value 0.979 | locus YBL061C, strain skt5, stronger effect = lower value 0.983 | locus YBR009C, strain hhf1, stronger effect = lower value 0.947 | locus YBR021W, strain FUR4, stronger effect = lower value 1.01 | locus YBR023C, strain chs3, stronger effect = lower value 0.974 | locus YBR171W, strain sec66, stronger effect = lower value 0.974 | locus YBR229C, strain ROT2, stronger effect = lower value 0.953 | locus YBR231C, strain swc5, stronger effect = lower value 0.97 | locus YBR279W, strain paf1, stronger effect = lower value 0.988 | locus YCL011C, strain gbp2, stronger effect = lower value 0.983 | locus YCL016C, strain dcc1, stronger effect = lower value 0.976 | locus YCL029C, strain bik1, stronger effect = lower value 0.974 | locus YCL061C, strain MRC1, stronger effect = lower value 0.985 | locus YCL069W, strain vba3, stronger effect = lower value 0.98 | locus YCR088W, strain abp1, stronger effect = lower value 0.973 | locus YDL005C, strain med2, stronger effect = lower value 0.982 | locus YDL035C, strain GPR1, stronger effect = lower value 1 | locus YDL040C, strain nat1, stronger effect = lower value 0.961 | locus YDL074C, strain BRE1, stronger effect = lower value 1.01 | locus YDL101C, strain DUN1, stronger effect = lower value 0.992 | locus YDL134C, strain PPH21, stronger effect = lower value 0.989 | locus YDL185W, strain tfp1, stronger effect = lower value 0.971 | locus YDL192W, strain arf1, stronger effect = lower value 0.99 | locus YDR001C, strain nth1, stronger effect = lower value 0.968 | locus YDR069C, strain doa4, stronger effect = lower value 0.982 | locus YDR101C, strain arx1, stronger effect = lower value 1.03 | locus YDR137W, strain rgp1, stronger effect = lower value 0.994 | locus YDR150W, strain NUM1, stronger effect = lower value 0.992 | locus YDR159W, strain sac3, stronger effect = lower value 0.938 | locus YDR162C, strain NBP2, stronger effect = lower value 0.987 | locus YDR195W, strain ref2 0.946 | locus YDR297W, strain sur2, stronger effect = lower value 0.977 | locus YDR318W, strain mcm21, stronger effect = lower value 0.978 | locus YDR334W, strain swr1, stronger effect = lower value 0.978 | locus YDR335W, strain msn5, stronger effect = lower value 0.987 | locus YDR388W, stronger effect = lower value 0.985 | locus YDR392W, strain spt3, stronger effect = lower value 0.876 | locus YDR502C, strain sam2, stronger effect = lower value 0.981 | locus YEL003W, strain gim4, stronger effect = lower value 0.985 | locus YEL037C, strain rad23, stronger effect = lower value 0.983 | locus YEL061C, strain CIN8 (second series), stronger effect = lower value 0.974 | locus YEL061C, strain CIN8, stronger effect = lower value 0.991 | locus YER015W, strain faa2, stronger effect = lower value 0.976 | locus YER016W, strain bim1, stronger effect = lower value 0.971 | locus YER110C, stronger effect = lower value 0.972 | locus YER111C, strain swi4, stronger effect = lower value 0.977 | locus YER155C, strain BEM2 (second series), stronger effect = lower value 0.973 | locus YER155C, strain BEM2, stronger effect = lower value 1 | locus YER167W, strain BCK2, stronger effect = lower value 0.987 | locus YFR010W, strain ubp6, stronger effect = lower value 0.972 | locus YGL078C, strain dbp3, stronger effect = lower value 0.991 | locus YGL086W, strain mad1, stronger effect = lower value 1.04 | locus YGL167C, strain pmr1, stronger effect = lower value 0.968 | locus YGL173C, strain kem1, stronger effect = lower value 0.981 | locus YGL227W, strain vid30, stronger effect = lower value 0.974 | locus YGL240W, strain doc1, stronger effect = lower value 0.962 | locus YGL248W, strain PDE1, stronger effect = lower value 0.986 | locus YGL253W, strain hxk2, stronger effect = lower value 0.982 | locus YGR135W, strain pre9, stronger effect = lower value 0.982 | locus YGR229C, strain SMI1, stronger effect = lower value 0.993 | locus YGR252W, strain gcn5, stronger effect = lower value 0.968 | locus YHR013C, strain ard1, stronger effect = lower value 0.928 | locus YHR027C, strain rpn1, stronger effect = lower value 0.982 | locus YHR030C, strain SLT2, stronger effect = lower value 0.996 and 1.02 | locus YHR079C, strain IRE1 (second series), stronger effect = lower value 0.986 | locus YHR079C, strain IRE1, stronger effect = lower value 1.02 | locus YHR094C, strain hxt1, stronger effect = lower value 0.967 | locus YHR129C, strain ARP1, stronger effect = lower value 0.983 | locus YHR142W, strain chs7, stronger effect = lower value 1 | locus YHR200W, strain rpn10, stronger effect = lower value 0.975 | locus YIL066C, strain RNR3, stronger effect = lower value 0.987 | locus YIL073C, strain SPO22, stronger effect = lower value 0.967 | locus YIL125W, strain kgd1, stronger effect = lower value 0.986 | locus YIR030C, strain dcg1, stronger effect = lower value 0.984 | locus YJL092W, strain hpr5, stronger effect = lower value 0.981 | locus YJL095W, strain BCK1 (second series), stronger effect = lower value 0.978 | locus YJL095W, strain BCK1, stronger effect = lower value 1 and 1.01 | locus YJL115W, strain asf1, stronger effect = lower value 0.988 | locus YJL129C, strain trk1, stronger effect = lower value 0.982 | locus YJL134W, strain LCB3, stronger effect = lower value 0.983 | locus YJL154C, strain vps35, stronger effect = lower value 0.98 | locus YJL164C, strain tpk1, stronger effect = lower value 0.984 | locus YJL166W, strain qcr8, stronger effect = lower value 1.01 | locus YJL168C, strain set2, stronger effect = lower value 0.99 | locus YJL187C, strain SWE1 (second series), stronger effect = lower value 0.995 | locus YJL187C, strain SWE1, stronger effect = lower value 0.99
